# Inconclusive results are not listed. Entries that show only a call come without a potency. Active and inactive are the calls of the source. The call rests on the fitted dose curve; in most records, active means well fitted cell-killing curve with a large enough effect in the repeat runs; inconclusive means weak or mixed curves, or effect the other way; inactive means flat fitted curve, though single readings scatter.
# Assay: cAMP Responsive Elements (CRE) small molecule agonists, cell-based qHTS assay: qHTS cell viability counter screen (AID 2060914); further: nearly all actives have a fitted effect of over 50% in size
# Settings: CRE-bla HEK293T viability, CellTiter-Glo luminescence, 5 h; series mostly up to 92.4 µM
# Method in brief: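 Cells are seeded and incubated 18 h, treated with compounds in DMSO for 3 h, read for the bla reporter, then given CellTiter-Glo; luminescence is measured after 30 min at room temperature.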
# Potency means the concentration at half of the fitted maximal effect.
Compound,Potency,"activity change, negative = cytotoxicity"
CCCCCCC(O)CCCCCCCCCCC(=O)OC (stereo not drawn),inactive,
c1ccc(CN(Cc2ccccc2)Cc2ccccc2)cc1,inactive,
COC(=O)c1cc(S(N)(=O)=O)ccc1OC,inactive,
CCCCCCCO,inactive,
OCC(CBr)(CBr)CBr,inactive,
CCOC(=O)NCCOc1ccc(Oc2ccccc2)cc1,inactive,
CCOc1ccccc1OCCN[C@H](C)Cc1ccc(OC)c(S(N)(=O)=O)c1,inactive,
C=C(C)CCO,inactive,
CSc1ccc2c(c1)N(CCC1CCCCN1C)c1ccccc1S2 (stereo not drawn),60.9 µM (active),
CCCCCCCCCCCCCCCCCC#N,inactive,
C=C(C)C(=O)OCCC[Si](Cl)(Cl)Cl,inactive,
C[C@H]1C[C@@H](O)CC(C)(C)C1,inactive,
CC1(C)[C@H]2CC[C@]1(C)[C@H](O)C2,inactive,
O=C1c2ccccc2C(=O)C1c1ccccc1,inactive,
CNC(=O)Nc1ccc(Cl)c(Cl)c1,inactive,
COC(=O)c1ccc(C=O)cc1,inactive,
Nc1cccc(S(=O)(=O)O)c1,inactive,
CCCCCC1=CCCC1=O,inactive,
C1CN(SSN2CCOCC2)CCO1,inactive,
CCCCCOC(=O)CCCC,inactive,
O=C(O)Cc1ccccc1Nc1c(Cl)cccc1Cl,inactive,
CCC/C=C(\C=O)CC,inactive,
N=C(N)N1CCc2ccccc2C1,,2.66% [at 8.39 µM] (inactive)
CNc1ccccc1,inactive,
C=C(C)C(=O)OCCCCCC,inactive,
C[N+](C)(C)CCCCCCCCCC[N+](C)(C)C,inactive,
CC1(C)C(=O)NC(=O)N1CO,inactive,
Cc1cc(C)c(NC(=O)CN(CC(=O)O)CC(=O)O)c(C)c1Br,inactive,

# — PubChem BioAssay (Tox21)
